Casp6 inh: blocks human caspase-6 cleavage activity | P55212 | purified caspase-6, Z-VEID-R110 cleavage fluorescence | inhibition, % at 12.5 µM | 350,000 tested, 0.53% active | AID 686996;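 active = mean inhibition across replicates at least about 35%, with every replicate also reaching that limit, limit read from the data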;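 note: 0% = median of neutral control wells and 100% = no fluorescence left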
SIRT5 inh: blocks human SIRT5 desuccinylation of peptide | Q9NXA8 | Purified SirT5, succinyl-peptide AMC, trypsin-coupled fluorescence | inhibition, % at 15 µM | 330,000 tested, 1.1% active; in the data active = inhibition above about 15%
PfHsp90 yeast 2: growth inhibition of yeast expressing Plasmodium Hsp90; S. cerevisiae expressing PfHsp90, BacTiter-Glo ATP, 48 h; yeast lacking PDR1 and PDR3 efflux regulators; inhibition, % at 9.4 µM; 310,000 tested, 0.32% active; AID 504621;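 active = every replicate shows inhibition above about 80%, whatever the replicate mean, limit read from the data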;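 note: 0% = DMSO neutral controls and 100% = 20 µM radicicol positive controls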
ARNT TACC3 PPI: ARNT/TACC3 interaction disruption. Q9Y6A5. AlphaScreen His-ARNT PAS-B/GST-TACC3 binding, luminescence; TACC3 fragment carries E629A point mutation. inhibition, % at 9.99 µM. 390,000 tested, 0.66% active. AID 623870;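 active = mean inhibition of replicates at least 50% and at least half of replicates each reaching 50%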;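 note: 0% = complete ARNT plus TACC3 wells and 100% = ARNT alone without TACC3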
NSD2 HMT inh: inhibitors of human histone methyltransferase NSD2 | AID 743445 | NSD2 peptide methylation, AlphaScreen, 120 min | inhibition, % at 12.5 µM | O96028 | 310,000 tested, 0.54% active; in the data active = inhibition above about 50%
Target sequence (O96028 whole entry, looked up): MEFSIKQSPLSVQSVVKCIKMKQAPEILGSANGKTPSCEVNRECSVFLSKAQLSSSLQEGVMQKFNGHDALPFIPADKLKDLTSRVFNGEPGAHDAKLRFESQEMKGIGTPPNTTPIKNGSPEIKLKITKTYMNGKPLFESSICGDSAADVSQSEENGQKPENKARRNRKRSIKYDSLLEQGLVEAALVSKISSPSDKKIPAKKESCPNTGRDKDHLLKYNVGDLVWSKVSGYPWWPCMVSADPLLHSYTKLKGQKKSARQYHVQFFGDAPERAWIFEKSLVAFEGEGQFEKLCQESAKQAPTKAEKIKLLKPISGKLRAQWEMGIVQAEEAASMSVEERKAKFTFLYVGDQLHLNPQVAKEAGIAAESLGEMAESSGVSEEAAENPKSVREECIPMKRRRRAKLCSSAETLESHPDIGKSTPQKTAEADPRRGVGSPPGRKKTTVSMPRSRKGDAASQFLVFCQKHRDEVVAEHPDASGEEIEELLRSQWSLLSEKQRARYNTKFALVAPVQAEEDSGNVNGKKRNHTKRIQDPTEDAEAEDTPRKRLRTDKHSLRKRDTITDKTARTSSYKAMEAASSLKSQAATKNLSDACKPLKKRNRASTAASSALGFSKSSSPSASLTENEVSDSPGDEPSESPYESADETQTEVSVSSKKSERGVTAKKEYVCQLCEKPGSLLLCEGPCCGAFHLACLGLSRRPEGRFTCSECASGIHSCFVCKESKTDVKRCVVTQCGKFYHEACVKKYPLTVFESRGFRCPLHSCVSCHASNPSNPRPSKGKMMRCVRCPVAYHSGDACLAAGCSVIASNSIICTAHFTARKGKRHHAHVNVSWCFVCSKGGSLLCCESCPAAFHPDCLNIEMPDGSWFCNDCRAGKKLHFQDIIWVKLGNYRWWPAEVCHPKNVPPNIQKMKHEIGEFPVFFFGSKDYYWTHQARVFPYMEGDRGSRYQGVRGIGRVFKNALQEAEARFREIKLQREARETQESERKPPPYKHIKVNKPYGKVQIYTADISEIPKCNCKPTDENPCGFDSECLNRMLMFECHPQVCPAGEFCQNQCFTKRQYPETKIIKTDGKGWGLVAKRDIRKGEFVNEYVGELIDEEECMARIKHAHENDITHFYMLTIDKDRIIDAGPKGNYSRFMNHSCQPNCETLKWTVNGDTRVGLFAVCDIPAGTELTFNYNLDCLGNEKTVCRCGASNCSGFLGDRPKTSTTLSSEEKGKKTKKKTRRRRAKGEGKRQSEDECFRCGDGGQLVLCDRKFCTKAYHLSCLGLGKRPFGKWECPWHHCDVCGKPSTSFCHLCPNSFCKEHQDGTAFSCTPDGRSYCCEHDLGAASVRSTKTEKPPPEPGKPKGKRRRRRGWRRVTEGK
Active calls of the source: *; / = not tested or not shown; ! = not confirmed by another sample. A selection: hits, their analogues and other compounds. The true share with any hit is near 2.1%.

SMILES	Casp6 inh	SIRT5 inh	PfHsp90 yeast 2	ARNT TACC3 PPI	NSD2 HMT inh
CC1(C)Oc2ccc3ccc(=O)oc3c2/C(=C/NNC(N)=S)C1=O	1.5	1.9	-11.6	75.3*	10.3
CC(=O)NC(c1ccco1)c1cc(Cl)c2cccnc2c1O (centres undefined)	-0.4	-6.7	/	/	38.6
COC(=O)C[C@H]1CC[C@H]2[C@@H](COc3ccc(NS(=O)(=O)c4cccc(F)c4)cc3C(=O)N2C)O1	0.1	-8.3	/	-5.8	/
Cc1ccc2nc(N3C(=O)C(O)=C(C(=O)c4ccc(C)o4)C3c3ccc(O)cc3)sc2c1 (centres undefined)	29.0	22.4*	5.8	2.1	-1.1
CCC(CO)Oc1cc(NC(=O)c2ccc(N)cc2)c2ncn(C(C)C)c2c1 (centres undefined)	38.2*	-1.0	-42.5	-40.1	/
C[C@@H]1CN([C@@H](C)CO)C(=O)c2cc(NC(=O)Cc3ccccc3)ccc2O[C@@H](C)CCCCO[C@@H]1CN(C)C(=O)CCCN(C)C	-5.3	/	/	/	/
COc1ccccc1OCCNC(=O)c1ccc(Br)cc1	-1.5	0.8	97.4*	-7.1	-3.3
C[C@H](CO)N1C[C@H](C)[C@H](CN(C)S(=O)(=O)c2ccccc2)OCCCC[C@H](C)Oc2ccc(NS(=O)(=O)c3ccc(Cl)cc3)cc2C1=O	2.7	15.1*	/	22.7	/
Cc1ccc(NC(=O)CCC(=O)N/N=C/c2ccc(O)cc2O)cc1	-8.0	-3.2	-1.2	71.1*	-2.7
COc1ccc(NC(=O)C2=CC=CN3CCS(=O)(=O)N=C23)c(OC)c1	-0.1	27.5*	24.2	-8.8	-0.4
CCOc1ccc(Cc2c(C)[nH]c3ccc(C(=O)O)cc3c2=S)cc1	16.6	28.8*	11.1	-3.2	31.9
O=C(NC(=S)NNC(=O)c1ccccc1O)c1ccc([N+](=O)[O-])cc1	29.5	0.2	9.1	35.8	3.6
CC1(C)Cc2ccccc2C(NNC(=O)c2ccccn2)=N1	/	/	-9.4	66.3*	-2.7
Cc1cccc(N2CCN(C(=O)Cn3sc4nc(C)cc(C)c4c3=O)CC2C)c1 (centres undefined)	/	/	167.3*	-1.4	/
CCC(c1nnnn1C(C)(C)C)N1CCN(Cc2ccccc2OC)CC1 (centres undefined)	1.5	16.6*	-5.7	11.8	0.0
CCN=c1scc(-c2ccc(F)cc2)n1/N=C/c1ccccn1	-1.7	-2.9	16.3	31.6	13.5
CO[C@@H]1CC[C@@H]2CCOc3c(C#N)cccc3C(=O)N(C)[C@@H](C)C(=O)N(C)C[C@@H]1O2	-0.2	-14.9	/	1.9	/
O=C(NCc1ccccn1)[C@@H]1[C@@H](CO)[C@@H]2Cn3c(ccc(C4=CCCC4)c3=O)[C@H]1N2Cc1cccnc1	1.3	-4.1	/	8.8	/
Cn1c(N=Nc2ccccc2)nc2ccccc21	39.1*	5.7	12.5	6.4	7.7
CNc1ccc(Br)cc1C(O)c1ccccc1 (centres undefined)	-0.4	37.5*	12.4	-1.4	0.5
C/C=C/c1ccc([C@@H]2[C@@H](CO)N(C(=O)C3CCC3)C23CN(C(=O)NC(C)C)C3)cc1	1.1	1.3	/	/	/
Cc1ccc(C)c(NC(=O)CCC(=O)NNC(=S)Nc2ccccc2)c1	-0.4	-4.3	-26.8	4.5	-1.1
CCC1C(=O)N=C(SCC(=O)Nc2cccc3ccccc23)NC1=O (centres undefined)	/	/	27.3	2.4	4.4
Cc1cc(N2CCN(C(=O)c3ccco3)CC2)n2ncnc2n1	/	/	-16.2	1.0	-4.9
Cc1c(C(=O)Nc2ccc(Br)cc2)cnn1C	/	/	13.1	-0.8	1.4
SMILES	Casp6 inh	SIRT5 inh	PfHsp90 yeast 2	ARNT TACC3 PPI	NSD2 HMT inh
O=C(NCC[C@@H]1CC[C@H](NC(=O)C2CCCCC2)[C@H](CO)O1)c1cnccn1	-1.2	1.0	/	-0.1	/
CN(C)c1ccc(/C=C2\N=C(C(C)(C)C)OC2=O)cc1	-0.3	18.1*	-10.8	-2.8	2.0
COc1cc(NCCCCCCN)c2ncccc2c1OC	85.0*	4.8	-11.4	51.5*	/
CCOC(=O)N1CCN(C2=C(NS(=O)(=O)c3ccc(Br)cc3)C(=O)c3ccccc3C2=O)CC1	4.5	/	/	/	27.4
C[C@@H](NC(=O)N(C)C[C@H]1OCc2ccccc2-c2c(n(C)c3ccccc23)C(=O)N([C@@H](C)CO)C[C@@H]1C)c1ccccc1	0.1	/	/	10.9	/
C[C@H]1CN([C@@H](C)CO)S(=O)(=O)c2ccc(/C=C/c3ccccc3)cc2O[C@H]1CN(C)Cc1ccccc1	-0.4	21.5*	/	28.8	/
O=Cc1ccc2cccnc2n1	1.5	-1.9	/	3.5	-2.3
O=C(Nc1cccnc1Cl)c1ccc(=O)oc1	54.2*	44.1*	-9.5	0.0	6.3
C[C@@H]1CCCCO[C@H](CN(C)Cc2ccc(Cl)c(Cl)c2)[C@H](C)CN([C@@H](C)CO)C(=O)c2cc(NS(=O)(=O)c3ccccc3)ccc2O1	-2.2	16.0*	/	7.4	/
CC(C)NC(=O)N1CCCCN2[C@H](C1)[C@@H](c1ccc(C#CC3CC3)cc1)[C@@H]2CO	-0.4	22.4*	/	5.4	/
C[C@H](NC(=O)C[C@@H]1C[C@@H]2c3cc(NC(=O)CC4CC4)ccc3O[C@@H]2[C@H](CO)O1)c1ccccc1	-1.1	2.0	/	-2.6	/
COc1ccc(C(=O)Nc2sc3c(c2C#N)CCN(C(C)=O)C3)cc1	-3.6	-6.1	6.2	-3.5	1.0
O=C1C=CC(=O)N1c1cccc(-c2ccccc2)c1	10.6	/	106.8*	-6.2	-1.9
CC(=O)N(C1=C(N)C(=O)c2ccccc2C1=O)c1ccccc1	15.8	-11.9	-11.0	12.1*	/
O=C(C[C@H]1C=C[C@@H](NS(=O)(=O)c2ccc(F)cc2)[C@@H](CO)O1)NCc1ccc(Cl)c(Cl)c1	1.5	2.7	/	/	/
COc1ccccc1S(=O)(=O)N(C)C[C@H]1Oc2cc(C#CCC3CCCC3)ccc2S(=O)(=O)N([C@@H](C)CO)C[C@@H]1C	0.4	18.9*	/	16.2	/
COc1ccc(-c2ccc(C3[C@H]4CNC[C@@H]3N4S(=O)(=O)c3cn(C)cn3)cc2)cc1 (some centres undefined)	-1.5	-0.1	/	/	/
c1ccc(CN2CCC(N3CCC(N4CCCCCC4)CC3)CC2)cc1	-141.5	31.8*	-2.1	3.2	/
Cc1nc2ccccc2c(=O)n1/N=C/c1cc(Br)ccc1O	-4.1	-5.1	-9.3	59.5*	-0.5
O=C(C[C@@H]1C[C@H]2c3cc(NC(=O)c4ccc5c(c4)OCO5)ccc3O[C@H]2[C@@H](CO)O1)NCc1cccc(F)c1	-7.0	-1.2	/	16.6	/
Cc1ccc(S(=O)(=O)Nc2ccc3c(c2)C(=O)N([C@@H](C)CO)C[C@@H](C)[C@@H](CN(C)S(=O)(=O)c2ccc(Cl)cc2)OCCCC[C@H](C)O3)cc1	/	/	/	-3.0	/
O=C(N[C@H]1C=C[C@H](CC(=O)N2CCOCC2)O[C@H]1CO)c1ccccn1	2.5	29.4*	/	-10.7	/
Cc1ccc2nc(-c3cccc(NS(C)(=O)=O)c3)cc(-c3ccccc3)c2c1	-2.9	1.7	100.1*	18.5	-0.3
C[C@H](O)C#Cc1ccc2c(c1)O[C@@H](CN(C)Cc1ccc(-c3ccccc3)cc1)[C@@H](C)CN([C@H](C)CO)S2(=O)=O	0.8	22.5*	/	-8.5	/

Screening results: PubChem, Broad Institute
